The record followed here is PubChem BioAssay AID504834 (National Center for Advancing Translational Sciences (NCATS), 2011).

SMILES strings stand for the structures. The campaign covered roughly 320,000 compounds. About 22,000 (6.9%) were called active. Another 27% or so got no clear call; they are omitted. Shown is part of a subset that was picked to be rich in actives. Where a call stands in place of a potency, no number is given. A number with no mark means an inactive call. Calls come from the whole dose curve; as a rule, active = well fitted inhibition curve with a large enough effect; inconclusive = small, poorly fitted or top-dose-only effect, or another doubt; inactive = no such curve, though single readings can be large or run the other way.
Potency is the fitted concentration of half-maximal effect.

This test can be described thus: Primary qHTS for delayed death inhibitors of the malarial parasite plastid, 96 hour incubation. The conditions noted are these: P. falciparum luciferase reporter growth; series mostly up to 28.7 µM. The method in brief: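 Erythrocytes infected with luciferase-expressing P. falciparum were dispensed at 2% hematocrit and 0.05% parasitemia (final), then incubated with compounds 96 hours at 37 C in 5% CO2. Luminescence after detection reagent addition reported growth.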
Regarding `CCOc1ccccc1-c1cc(C(=O)N/N=C(\C)c2cccnc2)c2ccccc2n1`, the Potency entry was “inactive”.

Take `CCOc1ccc(NC(=O)COc2ccc(C(=O)N3CCC(C(N)=O)CC3)cc2OC)cc1`: the Potency result is “inactive”.

Take `CC1CCCC(NC(=O)c2cc(-c3ccncc3)nc3ccccc23)C1C` (stereo not given): the Potency entry is “inactive”.

Take `Cc1cccc(OP(=O)(Nc2c(C)n(C)n(-c3ccccc3)c2=O)Oc2cccc(C)c2)c1`: the Potency entry was “inactive”.

As for `COc1ccc(NC(=O)CCCN2C(=O)C(c3ccccc3)Oc3cccnc32)cc1` (stereo not given), the Potency result was “inactive”.

`COc1ccc(N=Nc2c(-c3ccc(OC)cc3)[nH]oc2=O)cc1`: the Potency entry was “inactive”.

`CCCOC1CCCN(C(=O)c2cc(COc3cncc(Cl)c3)on2)C1` (stereo not given): the Potency result is “inactive”.

Consider `COc1ccc(S(=O)(=O)N2CCC(C(=O)N3CCCC3)CC2)cc1C`, for which the Potency result was “inactive”.

For the compound `O=C(N/N=C/c1ccc(O)c2ccccc12)c1cccnc1`, the Potency result is “inactive”.

Turning to `CCOCCCN(C)C1CCN(C(=O)c2oc3ccccc3c2NC(=O)COc2cccc(C)c2)CC1`, the Potency was 13.1 µM (active).

Consider `O=C1Nc2ccccc2/C1=C/c1ccnc2ccccc12`, for which the Potency result was “inactive”.

On to `COc1cc(NC(=O)N2CCOCC2)cc(OC)c1`, for which the Potency result is “inactive”.

Turning to `O=C(Nc1ccc(O)cc1)c1ccccc1O`, the Potency entry is “inactive”.

For the compound `Cc1ccc(N(C)C(=O)Oc2cccc3ccc(C)nc23)cc1`, the Potency was 0.104 µM (active).

On to `CCC(=O)Nc1ccc(Nc2nc(Cl)nc(Nc3ccc(NC(=O)CC)cc3)n2)cc1`, for which the Potency result is “inactive”.

Regarding `CN(Cc1ccc(F)cc1)C(=O)COc1ccc2ccccc2c1`, the Potency entry was “inactive”.

For the compound `Cc1cccc(NC(=O)CSCC(=O)Nc2nnc(C3CC3)s2)c1`, the Potency entry is “inactive”.

On to `COc1ccc(S(=O)(=O)NC(C)C(=O)NCc2ccncc2)cc1Cl` (stereo not given), for which the Potency result was “inactive”.

Regarding `CCc1noc(C)c1C(=O)N1CCN(S(=O)(=O)c2cccc(C(F)(F)F)c2)CC1`, the Potency result was “inactive”.

In the case of `CC(C)c1c(C(=O)N/N=C/c2ccc(-c3ccccc3)cc2)nnn1-c1nonc1N`, the Potency entry was “inactive”.

As to `Cc1nnc2n1N=C(c1ccc3c(c1)NC(=O)CO3)CS2`, the Potency result was “inactive”.

Take `COc1c(O)cc2oc(-c3ccc(O)c(O)c3)cc(=O)c2c1O`: the Potency result is “inactive”.

`COc1ccccc1/C=C/C(=O)OCC(=O)NC1CCCCCC1`: the Potency entry is “inactive”.

As to `COc1cccc(CN2CCCC(C(=O)c3ccccc3SC)C2)c1O` (stereo not given), the Potency is 1.65 µM (active).

On to `Nc1nonc1-n1nnc(C(=O)N/N=C/c2ccc(Cl)cc2)c1-c1ccc2c(c1)OCO2`, for which the Potency was 0.0657 µM (active).

As to `COc1cccc(-n2nc(C(=O)N3CCN(Cc4ccccc4)CC3)c3ccccc3c2=O)c1`, the Potency was 5.22 µM (active).

In the case of `Cc1ccc2nc(NC(=O)C3CSC4(C)CCC(=O)N34)sc2c1` (stereo not given), the Potency result was “inactive”.

On to `COc1ccc(-n2c(C)cc(C(=O)CN3C(=O)NC4(CCc5ccccc54)C3=O)c2C)cc1` (stereo not given), for which the Potency is 1.17 µM (active).

As for `COC(OC)c1ccnc(SCc2ccccc2Cl)n1`, the Potency entry was “inactive”.

Consider `COc1ccccc1CNC(=O)CN1CCC(n2cnc3cc(F)ccc32)CC1`, for which the Potency entry is “inactive”.

Turning to `N#Cc1cccc(NC(=O)C2CCCN(C(=O)c3ccc(Cl)cc3)C2)c1` (stereo not given), the Potency is 9.28 µM (active).

With `Cc1ccc(N2CC(C(=O)NCCS(=O)(=O)N3CCN(c4ccccc4)CC3)CC2=O)cc1` (stereo not given), the Potency result was “inactive”.

Regarding `O=C(NC1CCN(Cc2ccccc2)CC1)c1ccccc1F`, the activity change, negative = inhibition is 202% [at 5.75 µM].

With `CCOc1ccc(NS(=O)(=O)c2ccc(Cl)c(C(=O)N(C)Cc3cccnc3)c2)cc1`, the Potency result was “inactive”.

On to `COc1ccc(N(C)S(=O)(=O)c2ccc3c(c2)CC(C)N3C(=O)C2CC2)c(OC)c1` (stereo not given), for which the Potency entry is “inactive”.

Take `COC(=O)c1sc(NC(=S)NC(=O)c2ccc(C)cc2)nc1C`: the Potency entry is “inactive”.

For the compound `COc1ccccc1OC(C)C(=O)Nc1ccc(S(=O)(=O)Nc2nccs2)cc1` (stereo not given), the Potency result is “inactive”.

Take `Cc1cccc(NC(=O)CSc2nnc(CCNC(=O)OC(C)(C)C)o2)c1C`: the Potency result was “inactive”.

Regarding `CC(C)=C1SC(N2CCN(c3ccc(C)c(Cl)c3)CC2)=NC1=O`, the Potency result is “inactive”.

Consider `O=C(O)CSCC(=O)Nc1ccc(C(F)(F)F)cc1`, for which the Potency result is “inactive”.

Take `O=C(O)c1ccccc1C(=O)Nc1ccccc1[N+](=O)[O-]`: the Potency entry is “inactive”.

Turning to `COc1ccc(NC(=O)c2cc(-c3cc(OC)c(OC)c(OC)c3)nc3ccccc23)c(OC)c1`, the Potency was 2.62 µM (active).

On to `COC(=O)c1[nH]c2ccccc2c1NC(=O)CN1CCCc2ccccc21`, for which the Potency was 3.29 µM (active).

Consider `O=S(=O)(c1ccc(Br)c2ccccc12)N1CCOCC1`, for which the Potency result was “inactive”.

With `COc1cccc(C(=O)NNC(=O)c2cccc(F)c2)c1`, the Potency was 0.37 µM (active).

Regarding `CCC(=O)Nc1cccc(NC(=O)c2cccnc2)c1`, the Potency is 13.1 µM (active).

Take `CN(c1ccc(OCC(=O)O)cc1)S(=O)(=O)c1ccc2ccccc2c1`: the Potency result was “inactive”.

Take `CCOc1ccc(-c2n[nH]c(C)c2-c2ccccn2)c(O)c1`: the Potency entry was “inactive”.

Take `CCCS(=O)(=O)Nc1ccc(-c2cn3c(n2)SCC3)cc1`: the Potency result is “inactive”.

Consider `CCc1nc(Nc2ccc(NC(C)=O)cc2)c2oc3ccccc3c2n1`, for which the Potency entry was “inactive”.

On to `N#Cc1c(C(F)(F)F)cc(-c2cccs2)nc1N1CCCCC1`, for which the Potency is 10.4 µM (active).

Turning to `COC(=O)c1[nH]c2ccc(Br)cc2c1NC(=O)Oc1ccccc1`, the Potency result is “inactive”.

Take `CCc1nc(SCC(=O)NNC(=O)c2ccc(C)cc2)c2ccccc2n1`: the Potency result is “inactive”.

In the case of `Cc1ccc2nc(N(CCN(C)C)C(=O)C3=COCCO3)sc2c1`, the Potency entry was “inactive”.

Take `COC(=O)c1ccc(C)c(NC(=O)C2CC(=O)N(C3CCCC(C)C3C)C2)c1` (stereo not given): the Potency result was “inactive”.

On to `O=C(NCc1ccco1)c1cc(-c2cccnc2)nc2ccc(Cl)cc12`, for which the Potency result is “inactive”.

`O=C(CCCN1C(=O)/C(=C/c2cccs2)SC1=S)Nc1ccc(O)cc1`: the Potency result was “inactive”.

Consider `COc1ccc(Nc2nnc(C)c3ccccc23)cc1`, for which the Potency result was “inactive”.

Take `CC(=O)N/C(=C\c1ccccc1)C(=O)OC(C)C(=O)N(C)c1ccccc1` (stereo not given): the Potency result was “inactive”.

`COC(=O)c1ccc(COC(=O)c2cnc(Cl)c(Cl)c2)cc1`: the Potency entry was “inactive”.

In the case of `CC(C)(C)n1nnnc1C(c1ccc(F)cc1)N1CCN(Cc2ccc3c(c2)OCO3)CC1` (stereo not given), the Potency entry was “inactive”.

As to `Cc1cccc(C)c1NC(=O)CSc1nc2c([nH]1)c(=O)n(C)c(=O)n2C`, the Potency entry is “inactive”.

As to `O=C(Nc1ccccc1)N1CCC(C(=O)N2CCN(Cc3ccccc3)CC2)CC1`, the Potency result is “inactive”.

For the compound `CCOC(=O)c1cc(S(=O)(=O)NCCc2ccc(OC)c(OC)c2)cn1C`, the Potency was 13.1 µM (active).

On to `COc1ccc(-c2nc(SCC(=O)N3CCCC3)n[nH]2)cc1`, for which the Potency result was “inactive”.
